SW480 rereplic – induces DNA re-replication in SW480 colon adenocarcinoma cells. 1.8% of 340,000 active. Potency, µM (top dose mostly 46.1 µM), hits mostly activators. SW480 DNA re-replication, Hoechst DNA content imaging, 48 h. AID 624297; note: nearly all actives have a fitted effect of over 55% in size
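Compounds, transferred as 23 nL by pin tool, were incubated with cells for 48 hr; DNA content per nucleus was then quantified by Hoechst staining and fluorescence plate imaging.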
DT40 TDP1 CPT – DT40-hTDP1 cell growth loss with CPT; chicken DT40 Tdp1-/-;hTDP1 cells + 20 nM CPT, ATP luminescence, 48 h; AID 686979; Potency, µM (series often up to 46.2 µM), hits mostly inhibitors; 12% of 420,000 active; note: nearly all actives have a fitted effect of over 55% in size
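Chicken DT40 Tdp1-/- cells complemented with human TDP1, 400 cells/well, exposed to compounds plus 20 nM camptothecin for at least 48 h at 37 C; viability read as ATP content by CellTiter-Glo luminescence.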
IL-1B inflam inh – blocks inflammasome-driven IL-1 beta release. THP-1 LPS/ATP IL-1B secretion, AlphaLISA, 16 h; active compounds read low. activity change, % at 57.5 µM. 4.7% of 360,000 active; in the data active = activity change below about -50%; inconclusive = mostly about -30% to -49%
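Secreted IL-1B measured by AlphaLISA bead assay after 16 h compound exposure of THP-1 cells; compounds (final up to 57.5 uM) added 1 h before LPS (250 ng/mL) and ATP (1.25 mM) stimulation; lower signal means less secretion.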
MCF10A rereplic – induces DNA re-replication in MCF 10a normal breast cells; MCF 10A DNA re-replication, Hoechst nuclear intensity, 48 h; Potency, µM (series often up to 46.1 µM), most hits filed as activators; 2.9% of 350,000 active; AID 624296; note: nearly all actives have a fitted effect of over 50% in size
Chronic BCR inh – inhibitors of chronic active B-cell receptor signaling | 0.05% of 340,000 active | Potency, µM (highest dose often 46.1 µM), most hits filed as inhibitors | ABC-DLBCL IkBa-CBG/CBR reporter, luminescence ratio, 4 h | AID 493014; active = well fitted inhibition curve with a large enough effect in the signal ratio, with a control signal flat, not every such curve was filed as active; inconclusive = small, poorly fitted or top-dose-only effect, or effect the other way, or a change in a side signal; the % refers to the signal ratio
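TMD8 human ABC-DLBCL cells with doxycycline-inducible IκBα–green luciferase fusion and unfused red luciferase, in 0.5% FBS medium; compounds up to 46 uM, 4 h at 37C. Green/red luminescence ratio, filter-overlap corrected, fitted to concentration-response curves.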
TDP1 cell noCPT – qHTS for Inhibitors of human tyrosyl-DNA phosphodiesterase 1 (TDP1): qHTS in cells in absence of CPT. DT40 Tdp1-/- hTDP1 cells, no CPT, ATP luminescence, 48 h. Potency, µM (titrated, usually from 46.2 µM), most hits filed as inhibitors. 15% of 420,000 active. AID 686978, 2013; note: nearly all actives have a fitted effect of over 55% in size
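Seeded 400 DT40-hTDP1 cells/well (vehicle DMSO, no 20 nM CPT); pinned compounds; ≥48 hr at 37 °C; CellTiter-Glo luminescence as viability measure.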
Of the large screens only hits and unclear results are named; the others gave an inactive call. Shown are actives, neighbours in structure and some others; about 19% of the full set was active somewhere. Unless noted, calls come from the whole dose curve; as a rule, active = well fitted curve in the direction sought with a large enough effect; inconclusive = small, poorly fitted or top-dose-only effect, or another doubt; inactive = no such curve, though single readings can be large; an effect the other way counts as inactive or inconclusive.

CCOC(=O)CN(C(=O)CSc1nnc(-c2cccc(OC)c2)o1)c1ccc(F)cc1	DT40 TDP1 CPT inconclusive, Chronic BCR inh inconclusive, TDP1 cell noCPT 16µM
COC(=O)C1CCN(Cc2ccc3c(c2)CN(C(=O)c2cc4ccccc4n2C)CCO3)CC1	TDP1 cell noCPT inconclusive (no result: SW480 rereplic, IL-1B inflam inh, MCF10A rereplic, Chronic BCR inh)
CCOc1ccccc1NC(=O)CSc1nnc(CNC(=O)c2cccs2)o1	Chronic BCR inh inconclusive
O=C1N(C2CCCC2)C[C@@H]2C[C@@H](c3cccn3-c3nccs3)N3CCC[C@@]123	IL-1B inflam inh -78.8
O=C1CCSC2=C1SCc1sccc12	none (no result: SW480 rereplic, MCF10A rereplic, Chronic BCR inh)
NCCNc1cc(N2CCCC2)ccc1[N+](=O)[O-]	DT40 TDP1 CPT 23µM, TDP1 cell noCPT inconclusive
Cn1c(=O)c(-c2ccc(F)cc2)nc2cnc(Nc3ccccc3)nc21	none (no result: SW480 rereplic, IL-1B inflam inh, MCF10A rereplic, Chronic BCR inh)
Clc1ccccc1-c1cccc2nccn12	DT40 TDP1 CPT inconclusive, TDP1 cell noCPT inconclusive (no result: SW480 rereplic, MCF10A rereplic, Chronic BCR inh)
COc1ccc(NS(=O)(=O)c2ccc(NC(=O)c3ccc(CN4CCOCC4)cc3)cc2)cc1	SW480 rereplic inconclusive, DT40 TDP1 CPT 18µM, IL-1B inflam inh inconclusive, MCF10A rereplic inconclusive, TDP1 cell noCPT 23µM
CCN(Cc1ccccc1)Cc1c(O)ccc2c(=O)c(-c3ccccc3Cl)c(C(F)(F)F)oc12	DT40 TDP1 CPT 18.4µM, TDP1 cell noCPT inconclusive (no result: SW480 rereplic, IL-1B inflam inh, MCF10A rereplic, Chronic BCR inh)
CC1CC(C)CN(C(=O)c2ccncc2)C1 (stereo unspecified)	Chronic BCR inh inconclusive
c1cnc2nc3c4ccccc4c4ccccc4c3nc2c1	SW480 rereplic 23µM, DT40 TDP1 CPT inconclusive, IL-1B inflam inh inconclusive, MCF10A rereplic 10µM, TDP1 cell noCPT 15µM (no result: Chronic BCR inh)
CCNC(=O)NC(=O)COC(=O)c1cccc(S(=O)(=O)N2CC3(C)CC2CC(C)(C)C3)c1 (stereo unspecified)	MCF10A rereplic inconclusive
CCOC(=O)c1ccc(NC(=O)NCc2ccccn2)cc1	none
COc1c2c(c(CCC(=O)O)c3c1C=CC(C)(C)O3)OC(C)(C)C=C2	none (no result: Chronic BCR inh)
CCOc1ccccc1N1CC(C(=O)N(C)Cc2cccnc2)CC1=O (stereo unspecified)	none
COC(=O)c1sccc1NC(=O)Nc1ccc(F)cc1F	none
CC12CCC(C(=O)C1)C1(C)CCCC(=O)C21 (stereo unspecified)	none (no result: Chronic BCR inh)
O=C(CN1CCN(C(=O)c2ccc(-c3nc4ccccc4s3)o2)CC1)Nc1ccc(F)cc1	DT40 TDP1 CPT inconclusive, Chronic BCR inh inconclusive, TDP1 cell noCPT 26µM
Cc1nc2c(-c3ccccc3)c(C)[nH]n2c(=O)c1Cc1ccccc1	SW480 rereplic inconclusive, DT40 TDP1 CPT inconclusive, MCF10A rereplic inconclusive, TDP1 cell noCPT inconclusive
O=S(=O)(Nc1ccc(F)cc1F)c1ccc(-n2cccn2)cc1	DT40 TDP1 CPT 16µM, TDP1 cell noCPT inconclusive (no result: SW480 rereplic, IL-1B inflam inh, MCF10A rereplic, Chronic BCR inh)
COCc1cc(=O)[nH]c(Nc2nc(C)c3ccccc3n2)n1	SW480 rereplic inconclusive, DT40 TDP1 CPT 20.6µM, IL-1B inflam inh -64.9, MCF10A rereplic inconclusive, Chronic BCR inh inconclusive, TDP1 cell noCPT 16.4µM
Cc1ccc(NC(=S)Nc2cccc3cnccc23)cc1C	DT40 TDP1 CPT inconclusive, IL-1B inflam inh -78, TDP1 cell noCPT inconclusive
COc1ccc(CN(C(=O)CSc2nnc(-c3ccccc3C)o2)c2ccc(F)cc2)cc1	SW480 rereplic inconclusive, DT40 TDP1 CPT inconclusive, TDP1 cell noCPT 23µM
CC(C)Oc1ccc(Nc2ncnc3ccccc23)cc1	DT40 TDP1 CPT inconclusive, IL-1B inflam inh -153.6, MCF10A rereplic inconclusive, Chronic BCR inh inconclusive, TDP1 cell noCPT inconclusive
O=C(CCN1C(=O)/C(=C\c2ccc(F)cc2)SC1=S)Nc1ccc(O)cc1	TDP1 cell noCPT 23.1µM
Cc1ccc(C(=O)OCC(=O)NNC(=O)c2cccs2)c(O)c1	SW480 rereplic 18µM
